This assay addresses T1, CRBN, Q96SW2.
T1 chain: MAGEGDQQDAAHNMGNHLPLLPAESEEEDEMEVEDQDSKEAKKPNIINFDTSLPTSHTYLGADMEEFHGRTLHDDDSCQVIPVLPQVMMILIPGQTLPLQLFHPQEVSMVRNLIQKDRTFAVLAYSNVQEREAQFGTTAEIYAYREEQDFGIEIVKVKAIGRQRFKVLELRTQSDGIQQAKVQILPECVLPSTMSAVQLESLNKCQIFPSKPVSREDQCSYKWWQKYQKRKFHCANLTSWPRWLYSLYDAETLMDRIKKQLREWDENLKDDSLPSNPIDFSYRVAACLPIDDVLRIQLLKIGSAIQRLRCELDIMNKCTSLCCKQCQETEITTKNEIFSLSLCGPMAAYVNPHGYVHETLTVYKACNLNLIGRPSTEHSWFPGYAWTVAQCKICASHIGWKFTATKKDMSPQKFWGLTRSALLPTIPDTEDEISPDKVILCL
Briefly: log2 fold change of degron read counts, EGFP-low vs EGFP+ sorted cells (limma voom), compound-induced degradation; higher = more compound-induced degradation of the degron-EGFP fusion; degrons are variants of IKZF1/3 zinc finger 2; compound dose not given here. The conditions noted are these: Jurkat, 18 h.

The mark [1] stands for this setting: compound: compound 19 (5-tert-butyl-thalidomide).
[2] abbreviates: compound: compound 22 (5-morpholino-thalidomide).
[3] abbreviates: compound: compound 33 (diphenyl IMiD analogue).

The full ranking holds about 8,300 sequences; the median of “log2 fold change of degron read counts, EGFP-low vs EGFP+ sorted cells (limma voom), compound-induced degradation” is about -1.1, and the highest 2% start at about 3.2. The list comes from a sample in which the highest values are over-represented; it also holds similar and randomly drawn sequences.
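Also: pooled lentiviral library of zinc finger degron-EGFP fusions in mCherry-positive Jurkat cells, FACS-sorted after compound exposure, with degron abundance counted by next-generation sequencing.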

In the case of FTCEICGARFTQKGNLLRHIKL [46F_47T_49E_50I_52G_53A_54R_55F_67L_, Q9UKT9], the “log2 fold change of degron read counts” value came out at 1.84 under setting [1], 3.12 under setting [2], 1.85 under setting [3] and 3.23 (compound: thalidomide).
The corresponding values for FCCEICGAFFTQKGNLLRHIKL [46F_47C_49E_50I_52G_53A_54F_55F_67L_, Q9UKT9] are 0.678, -0.0744, 1.4 and -0.2.
Consider FECEICGALFTQKGNLLRHIKL [46F_47E_49E_50I_52G_53A_54L_55F_67L_, Q9UKT9], for which the “log2 fold change of degron read counts” value is -2.06 under setting [1], -1.77 under setting [2], 0.784 under setting [3] and 1.34 (compound: thalidomide).
Turning to FWCEICGALFTQKGNLLRHIKL [46F_47W_49E_50I_52G_53A_54L_55F_67L_, Q9UKT9], the “log2 fold change of degron read counts” value is, setting by setting: under setting [1], 2.93; under setting [2], 2.99; under setting [3], 2.06; (compound: thalidomide) -0.0847.
The corresponding values for FACEICGAFFTQKGNLLRHIKL [46F_47A_49E_50I_52G_53A_54F_55F_67L_, Q9UKT9] are 2.61, 0.556, -0.131 and -0.84.
For FFCEICGARFTQKGNLLRHIKL [46F_47F_49E_50I_52G_53A_54R_55F_67L_, Q9UKT9] the same measures were 3.53, 3.66, 1.66 and 1.89.
The corresponding values for FWCEICGARFTQKGNLLRHIKL [46F_47W_49E_50I_52G_53A_54R_55F_67L_, Q9UKT9] are 3.43, 3.51, 1.48 and 1.46.
On to FECEICGARFTQKGNLLRHIKL [46F_47E_49E_50I_52G_53A_54R_55F_67L_, Q9UKT9], for which the “log2 fold change of degron read counts” value by setting is: under setting [1], 1.13; under setting [2], -0.528; under setting [3], 1.59; (compound: thalidomide) 3.55.
For the sequence FYCEICGAFFTQKGNLLRHIKL [46F_47Y_49E_50I_52G_53A_54F_55F_67L_, Q9UKT9], the “log2 fold change of degron read counts” value under setting [1] was found to be 3.38, the “log2 fold change of degron read counts” value under setting [2] is 3.27, the “log2 fold change of degron read counts” value under setting [3] was found to be 2.4 and the “log2 fold change of degron read counts” value (compound: thalidomide) was -0.228.
The corresponding values for FHCPICGHSFTQKGNLLRHIKL [46F_47H_49P_50I_52G_53H_54S_55F_67L_, Q9UKT9] are -2.13, -1.94, -1.36 and -2.32.
The corresponding values for FDCNQCGRHFTQKGNLLRHIKL [46F_47D_49N_50Q_52G_53R_54H_55F_67L_, Q9UKT9] are -2.61, -2.91, -2.55 and -2.64.
The corresponding values for FFCEQCGAIFTQKGNLLRHIKL [46F_47F_49E_50Q_52G_53A_54I_55F_67L_, Q9UKT9] are -0.0994, 0.676, -1.15 and -1.09.
For LGCNQCGFSCTQKGNLLRHIKL [46L_47G_49N_50Q_52G_53F_54S_55C_67L_, Q9UKT9], the “log2 fold change of degron read counts” value was -1.87 under setting [1], -2.27 under setting [2], -1.97 under setting [3] and -1.71 (compound: thalidomide).
On to FHCNQCGHDFTQKGNLLRHIKL [46F_47H_49N_50Q_52G_53H_54D_55F_67L_, Q9UKT9], for which the “log2 fold change of degron read counts” value was -2.36 under setting [1], -2.92 under setting [2], -3.64 under setting [3] and -3.18 (compound: thalidomide).
For the sequence FRCPICGRKFTQKGNLLRHIKL [46F_47R_49P_50I_52G_53R_54K_55F_67L_, Q9UKT9], the “log2 fold change of degron read counts” value is -1.49 under setting [1], -0.504 under setting [2], 0.233 under setting [3] and 0.803 (compound: thalidomide).
On to FICNQCGRHFTQKGNLLRHIKL [46F_47I_49N_50Q_52G_53R_54H_55F_67L_, Q9UKT9], for which the “log2 fold change of degron read counts” value is, setting by setting: under setting [1], -2.53; under setting [2], -2.91; under setting [3], -2.85; (compound: thalidomide) -2.39.
The corresponding values for FRCDQCGAQFTQKGNLLRHIKL [46F_47R_49D_50Q_52G_53A_54Q_55F_67L_, Q9UKT9] are -2.54, -2.73, -1.77 and -2.38.
The corresponding values for FMCEQCGASFTQKGNLLRHIKL [46F_47M_49E_50Q_52G_53A_54S_55F_67L_, Q9UKT9] are -1.6, -1.45, 1.54 and -0.529.
The corresponding values for FWCNQCGRCFTQKGNLLRHIKL [46F_47W_49N_50Q_52G_53R_54C_55F_67L_, Q9UKT9] are -1.48, -2.02, -1.83 and -1.5.
Consider LGCEICGFICTQKGNLLRHIKL [46L_47G_49E_50I_52G_53F_54I_55C_67L_, Q9UKT9], for which the “log2 fold change of degron read counts” value is, setting by setting: under setting [1], 0.761; under setting [2], -0.0429; under setting [3], -0.436; (compound: thalidomide) -0.337.
The corresponding values for FRCEICGARFTQKGNLLRHIKL [46F_47R_49E_50I_52G_53A_54R_55F_67L_, Q9UKT9] are -0.586, -0.873, -0.311 and 0.853.
FLCEICGARFTQKGNLLRHIKL [46F_47L_49E_50I_52G_53A_54R_55F_67L_, Q9UKT9]: the “log2 fold change of degron read counts” value was 0.574 under setting [1], -1.16 under setting [2], -0.0449 under setting [3] and 2.33 (compound: thalidomide).
For FHCEICGARFTQKGNLLRHIKL [46F_47H_49E_50I_52G_53A_54R_55F_67L_, Q9UKT9] the same measures were 2.72, 2.42, 0.44 and 0.706.
On to FDCEICGARFTQKGNLLRHIKL [46F_47D_49E_50I_52G_53A_54R_55F_67L_, Q9UKT9], for which the “log2 fold change of degron read counts” value is 3.3 under setting [1], 1.74 under setting [2], 0.651 under setting [3] and 2.27 (compound: thalidomide).
The corresponding values for FQCEICGARFTQKGNLLRHIKL [46F_47Q_49E_50I_52G_53A_54R_55F_67L_, Q9UKT9] are 0.106, 2.1, 1.34 and 3.7.
With FYCEICGARFTQKGNLLRHIKL [46F_47Y_49E_50I_52G_53A_54R_55F_67L_, Q9UKT9], the “log2 fold change of degron read counts” value is, setting by setting: under setting [1], 3.7; under setting [2], 3.37; under setting [3], 2.11; (compound: thalidomide) 1.8.
For FMCEICGARFTQKGNLLRHIKL [46F_47M_49E_50I_52G_53A_54R_55F_67L_, Q9UKT9] the same measures were -0.0205, -0.359, 1.34 and 1.5.
Consider FVCEICGARFTQKGNLLRHIKL [46F_47V_49E_50I_52G_53A_54R_55F_67L_, Q9UKT9], for which the “log2 fold change of degron read counts” value runs as follows: under setting [1], 1.67; under setting [2], 2.43; under setting [3], 1.02; (compound: thalidomide) 3.07.
Take FQCEICGAWFTQKGNLLRHIKL [46F_47Q_49E_50I_52G_53A_54W_55F_67L_, Q9UKT9]: the “log2 fold change of degron read counts” value was -1.84 under setting [1], -0.947 under setting [2], 0.615 under setting [3] and 2.26 (compound: thalidomide).
For FICEICGARFTQKGNLLRHIKL [46F_47I_49E_50I_52G_53A_54R_55F_67L_, Q9UKT9] the same measures were 0.817, 2.66, 1.57 and 3.04.
For FACEICGARFTQKGNLLRHIKL [46F_47A_49E_50I_52G_53A_54R_55F_67L_, Q9UKT9] the same measures were 3.84, 2.89, -0.685 and 1.16.

Values taken from the supplement of paper PMC12645437, “Orthogonal IMiD-Degron Pairs Induce Selective Protein Degradation in Cells” (ACS Chemical Biology, 2025).
